Among all 5,500 compounds or so, about 2,000 (36%) were called active. Not shown: some 18% with an inconclusive outcome. No stated cut-off is given here; in the data, active means normalized growth mostly below about 0.91 (no sharp cut-off); inconclusive means no clear call, values can overlap the other calls; inactive means mostly above about 0.92. This is one part of the list.
Assay: chemical genetic growth profiling, strain panel (AID 1159580);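 further: tested at 20 µM; growth read once vehicle control cultures reached saturation at 30 °C; 1 = growth at the plate median or of vehicle wells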
Details: S. cerevisiae deletion strains, growth OD

Measured: normalized growth

C/C=C(/C)C(=O)O[C@@H]1Cc2c(ccc3ccc(=O)oc23)OC1(C)C
inactive: locus YBR021W, strain FUR4, stronger effect = lower value 1.08 | locus YBR229C, strain ROT2, stronger effect = lower value 0.984 | locus YCL029C, strain bik1, stronger effect = lower value 1.01 | locus YDL035C, strain GPR1, stronger effect = lower value 0.974 | locus YDL074C, strain BRE1, stronger effect = lower value 0.976 | locus YDL101C, strain DUN1, stronger effect = lower value 1.01 | locus YDL134C, strain PPH21, stronger effect = lower value 0.947 | locus YDL185W, strain tfp1, stronger effect = lower value 1.01 | locus YDL192W, strain arf1, stronger effect = lower value 0.977 | locus YDR101C, strain arx1, stronger effect = lower value 1.03 | locus YDR150W, strain NUM1, stronger effect = lower value 0.934 | locus YDR162C, strain NBP2, stronger effect = lower value 0.927 | locus YDR318W, strain mcm21, stronger effect = lower value 0.962 | locus YDR388W, stronger effect = lower value 0.996 | locus YDR502C, strain sam2, stronger effect = lower value 1.03 | locus YEL061C, strain CIN8, stronger effect = lower value 0.95 | locus YER110C, stronger effect = lower value 1 | locus YER155C, strain BEM2, stronger effect = lower value 1 | locus YER167W, strain BCK2, stronger effect = lower value 0.978 | locus YGL078C, strain dbp3, stronger effect = lower value 0.991 | locus YGL086W, strain mad1, stronger effect = lower value 1.02 | locus YGL248W, strain PDE1, stronger effect = lower value 0.966 | locus YGR078C, strain PAC10, stronger effect = lower value 0.987 | locus YGR135W, strain pre9, stronger effect = lower value 0.97 | locus YGR252W, strain gcn5, stronger effect = lower value 1.05 | locus YHR030C, strain SLT2, stronger effect = lower value 0.992 | locus YHR079C, strain IRE1 (second series), stronger effect = lower value 0.987 | locus YHR094C, strain hxt1, stronger effect = lower value 0.989 | locus YHR129C, strain ARP1, stronger effect = lower value 0.973 | locus YHR200W, strain rpn10, stronger effect = lower value 1.01 | locus YIL066C, strain RNR3, stronger effect = lower value 0.979 | locus YIL073C, strain SPO22, stronger effect = lower value 0.96 | locus YIL125W, strain kgd1, stronger effect = lower value 1 | locus YIR030C, strain dcg1, stronger effect = lower value 0.989 | locus YJL095W, strain BCK1, stronger effect = lower value 0.937 | locus YJL134W, strain LCB3, stronger effect = lower value 0.985 | locus YJL168C, strain set2, stronger effect = lower value 1 | locus YJL187C, strain SWE1 (second series), stronger effect = lower value 0.984 | locus YJR043C, strain POL32, stronger effect = lower value 1.01 | locus YJR075W, strain HOC1, stronger effect = lower value 0.99 | locus YKL009W, strain mrt4, stronger effect = lower value 0.987 | locus YKL068W, stronger effect = lower value 0.983 | locus YKL085W, strain MDH1 (second series), stronger effect = lower value 0.978 | locus YKL085W, strain MDH1, stronger effect = lower value 0.978 | locus YKL190W, strain CNB1, stronger effect = lower value 0.935 | locus YKR001C, strain vps1, stronger effect = lower value 0.998 | locus YLR039C, strain RIC1, stronger effect = lower value 0.792 | locus YLR058C, strain SHM2, stronger effect = lower value 0.97 | locus YLR102C, strain apc9, stronger effect = lower value 0.99 | locus YLR262C, strain YPT6, stronger effect = lower value 0.761 | locus YLR268W, strain sec22, stronger effect = lower value 1 | locus YLR330W, strain CHS5, stronger effect = lower value 0.989 | locus YLR342W, strain FKS1 (second series), stronger effect = lower value 0.987 | locus YLR371W, strain rom2, stronger effect = lower value 1 | locus YLR418C, strain cdc73, stronger effect = lower value 1.06 | locus YML016C, strain PPZ1, stronger effect = lower value 0.987 | locus YML032C, strain rad52, stronger effect = lower value 0.969 | locus YML124C, strain tub3, stronger effect = lower value 0.982 | locus YMR078C, strain ctf18, stronger effect = lower value 0.985 | locus YMR223W, strain ubp8, stronger effect = lower value 0.974 | locus YMR307W, strain GAS1, stronger effect = lower value 0.716 | locus YNL067W, strain RPL9B, stronger effect = lower value 0.951 | locus YNL153C, strain GIM3, stronger effect = lower value 0.996 | locus YNL233W, strain BNI4, stronger effect = lower value 1 | locus YNL250W, strain rad50, stronger effect = lower value 0.981 | locus YNL271C, strain bni1, stronger effect = lower value 0.989 | locus YNL298W, strain CLA4, stronger effect = lower value 0.984 | locus YNL307C, strain MCK1, stronger effect = lower value 1 | locus YNR052C, strain pop2, stronger effect = lower value 0.915 | locus YOL012C, strain htz1 0.999 | locus YOL147C, strain pex11, stronger effect = lower value 0.99 | locus YOR061W, strain CKA2, stronger effect = lower value 0.974 | locus YOR069W, strain VPS5, stronger effect = lower value 0.975 | locus YOR136W, strain idh2, stronger effect = lower value 1.03 | locus YOR144C, strain elg1, stronger effect = lower value 0.992 | locus YOR184W, strain ser1, stronger effect = lower value 0.932 | locus YOR316C, strain cot1, stronger effect = lower value 0.987 | locus YPL241C, strain CIN2, stronger effect = lower value 0.953 | locus YPR119W, strain clb2, stronger effect = lower value 0.976 | locus YPR141C, strain kar3, stronger effect = lower value 0.981 | locus YPR163C, strain tif3, stronger effect = lower value 0.987 | locus YPR167C, strain met16, stronger effect = lower value 0.98 | strain wtn01, stronger effect = lower value 1.04
